# Inconclusive results are not listed. Where a call stands in place of a potency, no number is given. Calls of active or inactive are those of the source. The call rests on the fitted dose curve; in most records, active means well fitted curve in the direction sought with a large enough effect; inconclusive means small, poorly fitted or top-dose-only effect, or another doubt; inactive means no such curve, though single readings can be large; an effect the other way counts as inactive or inconclusive.
# Legend:
# [1] = qHTS of pediatric cancer cell lines to identify multiple opportunities for drug repurposing: Confirmatory screen for BT-37 cells (AID 1347117); further: potency means the concentration at half of the fitted maximal effect;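 further: viability measured after 48 h of compound exposure; nearly all actives have a fitted effect of over 55% in size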
# Procedure, shortened: (§1)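 Cells (500-1,000/well) in growth media were settled 5 h at 37 degrees C, then given compounds for 48 h. Viability was read as CellTiter-Glo luminescence. Primary runs used MIPE at 11 points (0.78 nM-46 µM) and NPC at 8 points (0.59 nM-46 µM); follow-ups used 11 points.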
# [2] = qHTS of pediatric cancer cell lines to identify multiple opportunities for drug repurposing: Confirmatory screen for control Hh wild type fibroblast cells (AID 1347121); further: nearly all actives have a fitted effect of over 70% in size
# Procedure, shortened: as §1
# [3] = qHTS of pediatric cancer cell lines to identify multiple opportunities for drug repurposing: Confirmatory screen for Rh18 cells (AID 1347125); further: nearly all actives have a fitted effect of over 55% in size; further: potency means the concentration at half of the fitted maximal effect
# Procedure, shortened: as §1
# [4] = qHTS of pediatric cancer cell lines to identify multiple opportunities for drug repurposing: Confirmatory screen for Rh30 cells (AID 1347126); further: nearly all actives have a fitted effect of over 55% in size; further: potency means the concentration at half of the fitted maximal effect
# Procedure, shortened: as §1
# [5] = qHTS of pediatric cancer cell lines to identify multiple opportunities for drug repurposing: Confirmatory screen for OHS-50 cells (AID 1347128);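 further: compound exposure lasted 48 h at 37 degrees C; nearly all actives have a fitted effect of over 55% in size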; further: potency means the concentration at half of the fitted maximal effect
# Procedure, shortened: as §1
# [6] = qHTS of pediatric cancer cell lines to identify multiple opportunities for drug repurposing: Confirmatory screen for SK-N-SH cells (AID 1347129);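 further: cells exposed to compound for 48 h before viability read; nearly all actives have a fitted effect of over 60% in size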; further: potency means the concentration at half of the fitted maximal effect
# Procedure, shortened: as §1
# [7] = qHTS of pediatric cancer cell lines to identify multiple opportunities for drug repurposing: Confirmatory screen for MG 63 (6-TG R) cells (AID 1347119); further: nearly all actives have a fitted effect of over 55% in size; further: potency means the concentration at half of the fitted maximal effect
# Procedure, shortened: as §1
# [8] = qHTS of pediatric cancer cell lines to identify multiple opportunities for drug repurposing: Confirmatory screen for RD cells (AID 1347124);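 further: cells exposed to compound for 48 h before viability readout; nearly all actives have a fitted effect of over 65% in size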; further: potency means the concentration at half of the fitted maximal effect
# Procedure, shortened: as §1
# [9] = molecular target: N-terminal Xaa-Pro-Lys N-methyltransferase 1 (Homo sapiens) (UniProt Q9BV86); test: qHTS Assay for Inhibitors of N-terminal methyltransferase 1 (NTMT1): LOPAC validation of the NTMT1 SAHH-coupled ThioGlo3 Assay (AID 1347143); further: nearly all actives have a fitted effect of over 70% in size; further: potency means the concentration at half of the fitted maximal effect
# Procedure, shortened: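 Fluorescence read-out (excitation 340nm, emission 450nm) of SAH-derived thiol, measured via SAHH coupling and ThioGlo3, taken immediately and after a 30 min room-temperature reaction, then normalized to the background read. Enzyme: NTMT1 at 125nM; cofactor SAM 100uM in the added reagent.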
# Furin (Homo sapiens) = Furin (Homo sapiens) (UniProt P09958); test: Furin counterscreen qHTS for Zika virus inhibitors (AID 1347149); further: nearly all actives have a fitted effect of over 70% in size; further: potency means the concentration at half of the fitted maximal effect
# Procedure, shortened: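 Fluorogenic cleavage of BOC-RVRR-AMC (2 microM final, Km ~15 µM) was monitored (ex 340, em 450 nm) at 37C after 15 min RT preincubation of 5 nM furin with compounds in HEPES pH 7.0 buffer with CaCl2 and Triton X-100. Percent inhibition was fitted to a 4-parameter Hill curve.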
# Chain of Furin (Homo sapiens) (P09958 whole entry, looked up): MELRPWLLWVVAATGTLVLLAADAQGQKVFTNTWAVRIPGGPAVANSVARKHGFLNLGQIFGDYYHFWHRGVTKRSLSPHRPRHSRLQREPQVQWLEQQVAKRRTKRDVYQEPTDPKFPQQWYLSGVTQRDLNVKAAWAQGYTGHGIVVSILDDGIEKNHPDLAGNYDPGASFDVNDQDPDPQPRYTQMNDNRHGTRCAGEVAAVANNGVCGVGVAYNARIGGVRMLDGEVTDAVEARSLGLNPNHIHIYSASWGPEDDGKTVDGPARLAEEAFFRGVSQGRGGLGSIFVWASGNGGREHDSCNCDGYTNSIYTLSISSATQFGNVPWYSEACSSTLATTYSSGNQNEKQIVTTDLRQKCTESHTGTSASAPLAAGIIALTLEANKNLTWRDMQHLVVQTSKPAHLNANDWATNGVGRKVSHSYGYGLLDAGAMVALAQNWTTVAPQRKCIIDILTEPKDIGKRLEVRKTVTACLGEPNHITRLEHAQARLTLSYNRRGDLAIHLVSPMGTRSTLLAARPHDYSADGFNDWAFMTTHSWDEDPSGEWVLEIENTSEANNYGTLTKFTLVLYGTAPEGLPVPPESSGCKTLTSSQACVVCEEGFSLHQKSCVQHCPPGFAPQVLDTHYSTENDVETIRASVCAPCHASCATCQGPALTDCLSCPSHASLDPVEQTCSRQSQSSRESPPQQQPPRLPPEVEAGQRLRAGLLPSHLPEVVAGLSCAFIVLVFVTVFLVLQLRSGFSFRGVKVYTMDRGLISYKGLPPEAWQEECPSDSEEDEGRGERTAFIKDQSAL
# Chain of N-terminal Xaa-Pro-Lys N-methyltransferase 1 (Homo sapiens) (Q9BV86 whole entry, looked up): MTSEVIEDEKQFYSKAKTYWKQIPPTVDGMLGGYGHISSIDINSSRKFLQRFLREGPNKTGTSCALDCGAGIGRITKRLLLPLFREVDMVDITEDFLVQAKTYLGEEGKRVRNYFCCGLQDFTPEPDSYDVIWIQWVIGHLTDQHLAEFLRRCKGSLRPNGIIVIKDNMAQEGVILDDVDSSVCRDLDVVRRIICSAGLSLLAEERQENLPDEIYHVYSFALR
smiles,measurement,setting,value
CN(C)C(=S)SC(=S)N(C)C,Potency,[1],3.69 µM (active)
same,Potency,[2],inactive
same,Potency,[3],5.22 µM (active)
same,Potency,[4],4.14 µM (active)
same,Potency,[5],inactive
same,Potency,[6],inactive
C=C1C[C@H]2[C@@H]3C=C(C)C4=CC(=O)CC[C@]4(C)[C@H]3CC[C@]2(C)[C@@]1(OC(C)=O)C(C)=O,Potency,[1],inactive
same,Potency,[7],inactive
same,Potency,[2],inactive
same,Potency,[8],inactive
same,Potency,[3],inactive
same,Potency,[4],inactive
same,Potency,[5],inactive
same,Potency,[6],inactive
CC(=O)OCC(=O)[C@@]1(O)CC[C@H]2[C@@H]3CCC4=CC(=O)C=C[C@]4(C)[C@H]3[C@@H](O)C[C@@]21C,Potency,[7],inactive
same,Potency,[2],inactive
same,Potency,[8],inactive
same,Potency,[3],inactive
same,Potency,[4],inactive
same,Potency,[5],inactive
same,Potency,[6],inactive
COc1cccc2c1C(=O)c1c(O)c3c(c(O)c1C2=O)C[C@@](O)(C(=O)CO)C[C@@H]3O[C@H]1C[C@H](N)[C@H](O)[C@H](C)O1,Potency,[1],0.657 µM (active)
same,Potency,[7],5.85 µM (active)
same,Potency,[8],5.22 µM (active)
same,Potency,[3],5.22 µM (active)
same,Potency,[5],14.7 µM (active)
same,Potency,[6],1.32 µM (active)
CC(=O)OCC(=O)[C@@]12N=C(C)O[C@@H]1C[C@H]1[C@@H]3CCC4=CC(=O)C=C[C@]4(C)[C@H]3[C@@H](O)C[C@@]12C,Potency,[1],0.657 µM (active)
same,Potency,[5],1.31 µM (active)
C[C@@H]1CN(CCCn2c3ccccc3c3ccccc32)C[C@H](C)N1,Potency,[7],inactive
same,Potency,[3],26.1 µM (active)
same,Potency,[4],26.1 µM (active)
CC[C@H](C)C(=O)O[C@H]1CCC=C2C=C[C@H](C)[C@H](CC[C@@H]3C[C@@H](O)CC(=O)O3)[C@H]21,Potency,[9],inactive
N[C@H](CO)C(=O)O,Potency,[9],inactive
CC(=O)O[C@H]1C[C@@H]2CC[C@@H]3[C@H](CC[C@@]4(C)[C@H]3C[C@H]([N+]3(C)CCCCC3)[C@@H]4OC(C)=O)[C@@]2(C)C[C@@H]1[N+]1(C)CCCCC1,Potency,[9],inactive
CC(=O)[C@H]1CC[C@H]2[C@@H]3C[C@H](C)C4=CC(=O)CC[C@]4(C)[C@H]3[C@@H](O)C[C@]12C,Potency,[2],inactive
same,Potency,[8],inactive
same,Potency,[3],inactive
same,Potency,[4],inactive
same,Potency,[6],inactive
CNCCC=C1c2ccccc2CCc2ccccc21,Potency,[9],inactive
CC(=O)Oc1ccc2c(c1)CC[C@@H]1[C@@H]2CC[C@]2(C)[C@@H](O)CC[C@@H]12,Potency,[2],inactive
same,Potency,[8],inactive
same,Potency,[3],inactive
same,Potency,[4],inactive
same,Potency,[5],inactive
CNCCC(Oc1ccccc1C)c1ccccc1 (stereo not given),Potency,[9],inactive
CC(=O)OCC(=O)[C@@]1(OC(C)=O)[C@@H](C)C[C@H]2[C@@H]3C[C@H](F)C4=CC(=O)C=C[C@]4(C)[C@@]3(F)[C@@H](O)C[C@@]21C,Potency,[2],inactive
same,Potency,[8],inactive
same,Potency,[3],inactive
same,Potency,[4],inactive
same,Potency,[5],inactive
same,Potency,[6],inactive
O=C(Nc1ccc(Oc2ccc(Cl)cc2)c(Cl)c1)c1cc(I)cc(I)c1O,Potency,Furin (Homo sapiens),inactive
Nc1ccn([C@@H]2O[C@H](CO)[C@@H](O)C2(F)F)c(=O)n1,Potency,Furin (Homo sapiens),inactive
O=C1CCC(c2ccc(-n3ccnc3)cc2)=NN1,Potency,[9],inactive
CC1(C)CCC(NC(=O)[C@@H](N)CCC(=O)O)CC1,Potency,[9],inactive
CC(CCc1ccccc1)NCC(O)c1ccc(O)c(C(N)=O)c1 (stereo not given),Potency,[9],56.2 µM (active)
Oc1c(Cl)cc(Cl)cc1Sc1cc(Cl)cc(Cl)c1O,Potency,Furin (Homo sapiens),inactive
CC(=O)OCC(=O)[C@@]1(O)[C@H](C)C[C@H]2[C@@H]3CCC4=CC(=O)C=C[C@]4(C)[C@@]3(F)[C@@H](O)C[C@@]21C,Potency,[6],inactive
CCCn1c(=O)[nH]c(=O)c2[nH]cnc21,Potency,[9],inactive
CC(C)COC(=O)OCN1C(=O)CN(CCN2CC(=O)N(COC(=O)OCC(C)C)C(=O)C2)CC1=O,Potency,[9],inactive
C[N+]1(CCCCC[N+]2(C)CCCC2)CCCC1,Potency,[9],inactive
CC(C)C[C@H]1C(=O)N2CCC[C@H]2[C@]2(O)O[C@](NC(=O)[C@@H]3C=C4c5cccc6[nH]c(Br)c(c56)C[C@H]4N(C)C3)(C(C)C)C(=O)N12,Potency,[9],56.2 µM (active)
Nc1cc(Cl)c(NC2=NCCN2)c(Cl)c1,Potency,[9],inactive
COc1c(C)c2c(c(O)c1C/C=C(\C)CCC(=O)O)C(=O)OC2,Potency,[3],1.31 µM (active)
same,Potency,[4],1.31 µM (active)
same,Potency,[6],18.7 µM (active)
same,Potency,Furin (Homo sapiens),inactive
CN1C2CCC1CC(OC(=O)c1c[nH]c3ccccc13)C2 (stereo not given),Potency,[9],inactive
CC(C)(C)CC(C)(C)c1ccc(OCCOCC[N+](C)(C)Cc2ccccc2)cc1,Potency,Furin (Homo sapiens),inactive
C1CCc2nnnn2CC1,Potency,[9],inactive
N[C@@H](Cc1cnc[nH]1)C(=O)O,Potency,[9],inactive
C[C@@H]1C(=O)NC2=Nc3cccc(Cl)c3CN21,Potency,[9],inactive
CCCC1O[C@@H]2C[C@H]3[C@@H]4CCC5=CC(=O)C=C[C@]5(C)[C@H]4[C@@H](O)C[C@]3(C)[C@]2(C(=O)CO)O1 (stereo not given in full),Potency,[9],inactive
CCCCC(=O)O[C@]1(C(=O)CO)CC[C@H]2[C@@H]3CCC4=CC(=O)CC[C@]4(C)[C@H]3[C@@H](O)C[C@@]21C,Potency,[2],inactive
same,Potency,[3],inactive
same,Potency,[4],inactive
same,Potency,[5],inactive
same,Potency,[6],inactive
C[C@@H]1C[C@H]2[C@@H]3C[C@H](F)C4=CC(=O)C(Cl)=C[C@]4(C)[C@@]3(F)[C@@H](O)C[C@]2(C)[C@@]1(O)C(=O)CO,Potency,[3],26.1 µM (active)
same,Potency,[6],inactive
COc1cc(NS(C)(=O)=O)ccc1Nc1c2ccccc2nc2ccccc12,Potency,[9],50.1 µM (active)
O=C(O)c1cc2cc(Cc3cccnc3)ccc2o1,Potency,[9],inactive
Nc1nc2ncc(CNc3ccc(C(=O)N[C@@H](CCC(=O)O)C(=O)O)cc3)nc2c(=O)[nH]1,Potency,Furin (Homo sapiens),21.5 µM (active)

# From PubChem BioAssay (NCATS)
